Data published in PubChem BioAssay (NCI).
The panel holds about 83,000 compounds, 20% with a hit somewhere; the sample as a whole holds those more often.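 Each cell line was grown in a 96-well plate and treated with one concentration of compound for 48 hours. Values below 10 were considered active.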 A number with no mark means an inactive call. The source made the active and inactive calls.

Experiments:
Assay in all cases: NCI-60 one-dose screen, 48 h (100 = growth as untreated, 0 = no growth, -100 = all killed)
SK-MEL-2 melanoma = conditions: 10 µM
EKVX NSCLC = conditions: 10 µM unless noted
SN12C renal = conditions: 10 µM unless noted
UO-31 renal = conditions: 10 µM unless noted
TK-10 renal = conditions: 10 µM unless noted
ACHN renal = conditions: 10 µM unless noted
CAKI-1 renal = conditions: 10 µM unless noted
A498 renal = conditions: 10 µM unless noted
CCRF-CEM leukemia = conditions: 10 µM unless noted
SR leukemia = conditions: 10 µM unless noted
RPMI-8226 leukemia = conditions: 10 µM unless noted
OVCAR-8 ovarian = conditions: 10 µM unless noted
OVCAR-5 ovarian = conditions: 10 µM unless noted
OVCAR-4 ovarian = conditions: 10 µM unless noted
SK-OV-3 ovarian = conditions: 10 µM unless noted
IGROV1 ovarian = conditions: 10 µM unless noted
OVCAR-3 ovarian = conditions: 10 µM unless noted
HS 578T breast = conditions: 10 µM
NCI/ADR-RES ovarian = conditions: 10 µM unless noted
MOLT-4 leukemia = conditions: 10 µM unless noted

SMILES	growth (SK-MEL-2 melanoma)	growth (EKVX NSCLC)	growth (SN12C renal)	growth (UO-31 renal)	growth (TK-10 renal)	growth (ACHN renal)	growth (CAKI-1 renal)	growth (A498 renal)	growth (CCRF-CEM leukemia)	growth (SR leukemia)	growth (RPMI-8226 leukemia)	growth (OVCAR-8 ovarian)	growth (OVCAR-5 ovarian)	growth (OVCAR-4 ovarian)	growth (SK-OV-3 ovarian)	growth (IGROV1 ovarian)	growth (OVCAR-3 ovarian)	growth (HS 578T breast)	growth (NCI/ADR-RES ovarian)	growth (MOLT-4 leukemia)
Cc1ccc(-c2nc3ccc(Cl)cn3c2NC2CCCCC2)o1	88.9%	80.7%	87.3%	58.5%	87.9%	83.1%	60.6%	53.3%	79.8%	54.3%	51.1%	92.7%	108%	71%	72.1%	62.1%	89.7%	88.2%	86.2%	–
COc1cnc2c(c1)C(=O)c1c-2n(CCCN2CCC(N)CC2)c(=O)c2cc([N+](=O)[O-])ccc12	109%	75.7%	21.6%	63.7%	82.6%	19.8%	45.2%	62.6%	1.69% (active)	2.78% (active)	39.6%	42.4%	119%	60.4%	30.4%	56%	79.7%	81.4%	76%	0.263% (active)
Cc1nn(-c2nc3ccccc3[nH]2)c2c1C(c1ccc(O)cc1)CC(=O)N2 (configuration not stated)	51%	109%	101%	69.3%	86.9%	97%	89.9%	–	17.7%	53.7%	101%	55.3%	109%	112%	84.3%	75.9%	93.2%	28.1%	88.5%	-14.4% (active)
NN1C(=O)CSC1=S	95%	98.6%	102%	94%	95.2%	107%	93.9%	–	108%	98.5%	102%	111%	96.8%	105%	98.6%	110%	110%	101%	114%	98.8%
CCc1nc2cc(F)c(/C=C/C(=O)NO)cc2c(=O)n1CCc1ccccc1	9.96% (active)	25.7%	13.6%	-15% (active)	1.94% (active)	3.69% (active)	0.745% (active)	-14.1% (active)	3.07% (active)	15.1%	11%	11.6%	23.6%	15.4%	1.17% (active)	32.2%	7.99% (active)	43.3%	2.43% (active)	3.34% (active)
COc1ccc(-n2c(=O)c3ccccc3n(Cc3ccc(C(=O)NO)cc3)c2=O)cc1	14.2%	16.7%	33.6%	55%	19.6%	50.3%	64.9%	-2.54% (active)	3.15% (active)	7.16% (active)	12%	-0.914% (active)	58.4%	17.1%	28.3%	14.4%	8.92% (active)	56.9%	70.2%	-10.1% (active)
N#Cc1c(C(F)(F)F)cc(Nc2ccc3nc(NCCN4CCCC4)oc3c2)n2c1nc1ccccc12	83.8%	73.6%	55.6%	66.6%	79.5%	83%	74.1%	52.8%	11%	0.701% (active)	44.6%	65.7%	137%	64.2%	89.9%	79.6%	91.6%	100%	86.5%	56.7%
N#Cc1c(-c2ccc(C(F)(F)F)cc2)cc(NCC2CCS(=O)(=O)CC2)n2c1nc1ccccc12	89.7%	77.5%	82.3%	56.2%	93.1%	86.8%	80.9%	55.3%	86.2%	79.9%	80.9%	93.3%	103%	85.4%	83.3%	85.6%	97.9%	81.3%	103%	74.3%
COC(=O)CC[C@@H](C)[C@H]1CC[C@H]2C3CC[C@@H]4C[C@@H]5CC[C@]4(C)[C@@]3(O5)[C@H](Br)[C@@H](Br)[C@]12C (some centres not stated)	93%	84.8%	98.1%	93.7%	97.7%	96.8%	80.3%	–	95.6%	82.6%	88.5%	97.8%	102%	85.5%	80.2%	103%	101%	112%	103%	76%
CCCCCCCC(=O)SCC/C=C/[C@@H]1CC(=O)NCc2nc(co2)C2=N[C@@](C)(CS2)C(=O)N[C@@H](C(C)C)C(=O)O1	-3.78% (active)	16.2%	12.6%	-13.5% (active)	-18.6% (active)	-27.5% (active)	-50.8% (active)	–	19.3%	10.7%	3.09% (active)	0.95% (active)	-5.93% (active)	12.2%	-12.7% (active)	-23.2% (active)	-45.6% (active)	4.63% (active)	5.57% (active)	3.84% (active)
O=C(NO)c1ccc(Cn2c(=O)n(-c3ccccc3F)c(=O)c3ccccc32)cc1	-3.95% (active)	6.72% (active)	11.5%	27.2%	6.07% (active)	22%	25%	-34.7% (active)	2.07% (active)	1.63% (active)	13.3%	-39.3% (active)	27.8%	18.2%	9.04% (active)	-21.7% (active)	-17.8% (active)	–	41.6%	-8.31% (active)
COc1cc(C(=O)NNC(=O)c2ccc(NC(=O)CCl)cc2)cc(OC)c1OC	80.7%	92.4%	65.9%	80.1%	107%	89.8%	98.2%	85.9%	33%	45.8%	97.8%	82.2%	170%	88.4%	–	75.1%	62.4%	90.5%	102%	57.2%
COc1c(C(NC(=O)c2ccccc2)c2sccc2C)cc(Cl)c2cccnc12 (configuration not stated)	108%	100%	94.1%	89.9%	98.4%	104%	95.4%	–	83.9%	90%	89.1%	96.8%	96.6%	112%	89.3%	106%	117%	98.6%	98.2%	85.7%
NC(=O)N1N=C(c2ccc(Cl)cc2)CC1c1cn(-c2ccccc2)nc1-c1ccc(Cl)cc1 (configuration not stated)	74.3%	58.1%	61.9%	21.5%	43.2%	26.1%	67.7%	71.1%	85.2%	67.3%	70.9%	36.8%	94.6%	14%	50.9%	68.8%	78.1%	50.8%	47.8%	62.9%
CCc1nc2cc(/C=C/C(=O)NO)ccc2c(=O)n1CCc1ccc(F)cc1	49.1%	38.5%	0.812% (active)	-15.5% (active)	-12.3% (active)	-26.5% (active)	0.0916% (active)	-26.2% (active)	2.06% (active)	10.7%	6.42% (active)	5.85% (active)	25.7%	25.4%	-16.3% (active)	28%	-13.5% (active)	52.6%	4.25% (active)	-3.04% (active)
OCCNC(=S)Nc1ccc(-c2nc(N3C[C@H]4CC[C@@H](C3)O4)c3cccn3n2)cc1	-21.5% (active)	1.72% (active)	2.32% (active)	-13.8% (active)	-28.2% (active)	6.16% (active)	6.32% (active)	-37.5% (active)	18.9%	11.1%	5.44% (active)	-7.06% (active)	-4.85% (active)	-7.17% (active)	-33.7% (active)	-19.9% (active)	-4.31% (active)	-28.6% (active)	3.87% (active)	16.7%
